{
  "source": "paper PMC7819943",
  "about": "“Rice protein-binding microarrays: a tool to detect cis-acting elements near promoter regions in rice”",
  "note": "The full ranking holds about 68,000 sequences; the median of “fluorescence intensity (a.u.)” is about 9,100, and the highest 2% start at about 16,000. This is one part of a sample in which the highest values are shown more often than they occur.",
  "data": [
    {"biological_target": "OsWRKY34 (Oryza sativa, UniProt Q0JBA9 1-250)", "sequence (Q0JBA9 entry or part of it)": "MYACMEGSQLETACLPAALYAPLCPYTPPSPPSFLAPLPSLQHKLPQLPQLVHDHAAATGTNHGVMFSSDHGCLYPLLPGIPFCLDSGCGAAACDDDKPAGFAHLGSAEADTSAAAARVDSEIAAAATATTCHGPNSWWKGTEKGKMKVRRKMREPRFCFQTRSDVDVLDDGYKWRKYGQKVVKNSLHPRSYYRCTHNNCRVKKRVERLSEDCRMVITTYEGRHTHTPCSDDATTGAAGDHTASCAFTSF", "test": "protein-binding microarray (RPBM); PBS, 2% BSA, 51.3 ng/ul salmon testes DNA, 50 uM zinc acetate, 200 nM TF, 25 C, 1 h; high values mean tight binding", "details": "protein: recombinant; tags: N-terminal polyhistidine and DsRed monomer fusion (pET32a); label: CyDye5-dUTP incorporated in the synthesized complementary strand; 3' TTTTT single-stranded linker to array surface; dsDNA, one strand shown", "summary_of_the_method": "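Polyhistidine-tagged DsRed fusions of transcription factors, joined at the N-terminus, were expressed in E. coli BL21-CodonPlus and isolated on Ni–NTA. They were incubated at 200 nM for 1 h at 25 °C on a custom Agilent array, double-stranded and BSA-blocked, in PBS with 2% BSA, salmon testes DNA and 50 µM zinc acetate. The binding signal is per-feature fluorescence intensity (arbitrary units) read on an Axon 4000B scanner after washing.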", "values": [
      {"sequence": "TCCACTTCCAACATCTACTATCTTTTCTCACGCTTTTTCCCGGAGTCACCTAGTGCAG", "binding signal": "8630 fluorescence intensity (a.u.)"},
      {"sequence": "TCCATGCCATCTGCTGAACAGACCCATGCATCCTTCAACTCGGAGTCACCTAGTGCAG", "binding signal": "8920 fluorescence intensity (a.u.)"},
      {"sequence": "TTTCAAAATATTTGACTCCGTTGATTTTTTTAGCACATGTCGGAGTCACCTAGTGCAG", "binding signal": "9070 fluorescence intensity (a.u.)"},
      {"sequence": "GGTTTAGGCTGTGTTTAGTTCTTTTTTTAATTTTTTTTAACGGAGTCACCTAGTGCAG", "binding signal": "16500 fluorescence intensity (a.u.)"},
      {"sequence": "TTCGGGTTTTTTTTTTGTTTATTTTGTCTTTCGCTTTTCACGGAGTCACCTAGTGCAG", "binding signal": "14900 fluorescence intensity (a.u.)"},
      {"sequence": "ACATGTAAACTGTGCAATTGATTTTTTTTGTCCACATTTACGGAGTCACCTAGTGCAG", "binding signal": "10400 fluorescence intensity (a.u.)"},
      {"sequence": "TGCCAAAGCTCTATCCATTTTGCCTCTACTCAATCGTCCACGGAGTCACCTAGTGCAG", "binding signal": "10200 fluorescence intensity (a.u.)"},
      {"sequence": "TATATATATATATATATATATATATATATATATATATATCCGGAGTCACCTAGTGCAG", "binding signal": "8650 fluorescence intensity (a.u.)"},
      {"sequence": "AACCACCCCGCGTTTCCAGTCTCCACCACATCAACTCCCCCGGAGTCACCTAGTGCAG", "binding signal": "10200 fluorescence intensity (a.u.)"},
      {"sequence": "GTTGCATTTGCCGCTGCGACACGGACCCCGCCTTAATAACCGGAGTCACCTAGTGCAG", "binding signal": "9020 fluorescence intensity (a.u.)"},
      {"sequence": "TCCTCTGTTTTACACTTGCATTCCTATCAGAATCCTATATCGGAGTCACCTAGTGCAG", "binding signal": "9540 fluorescence intensity (a.u.)"},
      {"sequence": "AGGGGTGCTAATTGAGCCTATTTCGGGTGGGGCTCACTGACGGAGTCACCTAGTGCAG", "binding signal": "15300 fluorescence intensity (a.u.)"},
      {"sequence": "CAAATTAGATGTTATTTTGACTTTTTTTTACAATATTTGACGGAGTCACCTAGTGCAG", "binding signal": "10600 fluorescence intensity (a.u.)"},
      {"sequence": "CAAATTTGGTATTTCTCTCTGCTCACTCCATCCCTCAACTCGGAGTCACCTAGTGCAG", "binding signal": "8830 fluorescence intensity (a.u.)"},
      {"sequence": "CATCCAAATAGGTTCTTTTAGTTCAATTTTGGGGCAGTTTCGGAGTCACCTAGTGCAG", "binding signal": "9920 fluorescence intensity (a.u.)"},
      {"sequence": "TGCGTGTTGTGTGTGTGGGTGATCTTTGGCGCGCCTCGTCCGGAGTCACCTAGTGCAG", "binding signal": "8120 fluorescence intensity (a.u.)"},
      {"sequence": "GCTCCATCTCTCGTCTCGCGCTTCACTCCACATCTGTTTCCGGAGTCACCTAGTGCAG", "binding signal": "18300 fluorescence intensity (a.u.)"},
      {"sequence": "TCGGAGTGGGGAGATGGTGTCGGGGTGCTGGGTTTCCGGGCGGAGTCACCTAGTGCAG", "binding signal": "13100 fluorescence intensity (a.u.)"},
      {"sequence": "TAGGGTTTGGTTGGGTTTTTGGGTGTTTTCAGACGGAGAGCGGAGTCACCTAGTGCAG", "binding signal": "12800 fluorescence intensity (a.u.)"},
      {"sequence": "ACTCGTTGACCAAAGGGAGTGGAGTTTGAAAGGGTGGGAGCGGAGTCACCTAGTGCAG", "binding signal": "14600 fluorescence intensity (a.u.)"},
      {"sequence": "GGGGTGGACTGGGGTGTTTGGCTGCGTGAGTGCGGAGCGGCGGAGTCACCTAGTGCAG", "binding signal": "8920 fluorescence intensity (a.u.)"},
      {"sequence": "CCTTTGTTCTTGCCGTCTCTTTTTTTTTTTTACAGAAGAACGGAGTCACCTAGTGCAG", "binding signal": "14600 fluorescence intensity (a.u.)"},
      {"sequence": "ACCCACTGATCACGAAATCCACACACTGGCCACATCCAAACGGAGTCACCTAGTGCAG", "binding signal": "8340 fluorescence intensity (a.u.)"},
      {"sequence": "TGGGTTGTGGCAGTGTCTTATAAGGCTATATTAAGTCTATCGGAGTCACCTAGTGCAG", "binding signal": "8060 fluorescence intensity (a.u.)"},
      {"sequence": "TAGTCAAACGTTGAAAAAAAAAGTCAACGGCGTCACACATCGGAGTCACCTAGTGCAG", "binding signal": "20900 fluorescence intensity (a.u.)"},
      {"sequence": "GCCGCTCACAGCCGTCTTCGCTTGCCCGCCGCCATCGCCACGGAGTCACCTAGTGCAG", "binding signal": "17500 fluorescence intensity (a.u.)"},
      {"sequence": "TTTTGCCATCTGGTAATCCCTCTACCACCAACAGCTACAACGGAGTCACCTAGTGCAG", "binding signal": "9220 fluorescence intensity (a.u.)"},
      {"sequence": "TTTACTAAACTCGATCAGTTCTTCCCATATACTCTTGTGACGGAGTCACCTAGTGCAG", "binding signal": "9070 fluorescence intensity (a.u.)"},
      {"sequence": "CTTCTCTTTGTTTTCTTGTTTGCTTGCTTGGTGTAAAGAACGGAGTCACCTAGTGCAG", "binding signal": "16100 fluorescence intensity (a.u.)"},
      {"sequence": "ACCATCTCTCTCTCTCTCTCTGCATGCATATCTTCTCCTCCGGAGTCACCTAGTGCAG", "binding signal": "14300 fluorescence intensity (a.u.)"},
      {"sequence": "ATCAACCATGAACCATCCGCGCCCGCGCACCTCCTCCTCTCGGAGTCACCTAGTGCAG", "binding signal": "8100 fluorescence intensity (a.u.)"},
      {"sequence": "CATTATCGTCGTCGTCGTCGTCGTAGTCATGTCGTGGGGCCGGAGTCACCTAGTGCAG", "binding signal": "8180 fluorescence intensity (a.u.)"},
      {"sequence": "GGCGTGGGGAGGCGGAGGGAGGGAGGGGAGCGGCTGCGCACGGAGTCACCTAGTGCAG", "binding signal": "17700 fluorescence intensity (a.u.)"},
      {"sequence": "AAATTCAAACTAGTTTCTACATAGCCTCTTTTCTCTATTTCGGAGTCACCTAGTGCAG", "binding signal": "10900 fluorescence intensity (a.u.)"},
      {"sequence": "TTCCACAGAGTCAAGTCCACAGAACGTATGCTCCATGTTCCGGAGTCACCTAGTGCAG", "binding signal": "8160 fluorescence intensity (a.u.)"},
      {"sequence": "GGAGGCCTAGGTGGTGGTGGTGGTCTTGGTGGAGGAGGGGCGGAGTCACCTAGTGCAG", "binding signal": "28600 fluorescence intensity (a.u.)"},
      {"sequence": "CGGCTAGGGTTTGTTTTTCTTTTCTTTTTTTCCTTTTCTTCGGAGTCACCTAGTGCAG", "binding signal": "14300 fluorescence intensity (a.u.)"},
      {"sequence": "ATAGATGACGCCGTTGATTTTTTCTCATATGTTTGACCATCGGAGTCACCTAGTGCAG", "binding signal": "11600 fluorescence intensity (a.u.)"},
      {"sequence": "GCTGCTGGTGGTGGTAGTAGGACTTGGGGCTCGTGTTGTGCGGAGTCACCTAGTGCAG", "binding signal": "9720 fluorescence intensity (a.u.)"},
      {"sequence": "AATGTGGTGGTGGTGGTGGTGAACGGAGGAGGGAGGGAGCCGGAGTCACCTAGTGCAG", "binding signal": "13000 fluorescence intensity (a.u.)"},
      {"sequence": "CACCCAAACCAAATCAAATCCGTCCATCCATTCGCCTCTACGGAGTCACCTAGTGCAG", "binding signal": "8960 fluorescence intensity (a.u.)"},
      {"sequence": "CTGATCTTAACTCCGTGTTTTTCCGCGTTCTCTTTCGTTCCGGAGTCACCTAGTGCAG", "binding signal": "19600 fluorescence intensity (a.u.)"},
      {"sequence": "CGGTGTCGGATTTTTGGTTGGTTGACGGGGTTTGTGAGGTCGGAGTCACCTAGTGCAG", "binding signal": "17500 fluorescence intensity (a.u.)"},
      {"sequence": "TGTGCCCGCTGCGCCAAGGGCTACGCCGTCCAGTCCGACTCGGAGTCACCTAGTGCAG", "binding signal": "48500 fluorescence intensity (a.u.)"},
      {"sequence": "TTGGTTGGTTGGTTATACAAAGACGCTACGAGTCCGGGAACGGAGTCACCTAGTGCAG", "binding signal": "12400 fluorescence intensity (a.u.)"},
      {"sequence": "GACTAATAGCTTCAGTTTTGCATGCGATGGCCACTCAAATCGGAGTCACCTAGTGCAG", "binding signal": "10100 fluorescence intensity (a.u.)"},
      {"sequence": "ATTCTGTTGCGTCATCATGTTCCTGTCTACAGAGCTATACCGGAGTCACCTAGTGCAG", "binding signal": "8840 fluorescence intensity (a.u.)"}
    ]}
  ]
}
